This is an account of results in PubChem BioAssay (Tox21).

Inconclusive results are not listed. The source made the active and inactive calls. Calls come from the whole dose curve; as a rule, active = well fitted curve in the direction sought with a large enough effect in the repeat runs; inconclusive = weak or mixed curves; inactive = no such curve, though single readings can be large; an effect the other way counts as inactive or inconclusive.

Assay [1] is described as follows: A CellTox Green Cytotoxicity Assay to monitor cytotoxicity in HEK293 cells - 32 hour (AID 1224881). Note: nearly all actives have a fitted effect of over 40% in size. Note: potency is the fitted concentration of half-maximal effect. In short, it runs like this: (§1)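 Read-out: fluorescence of a cell-impermeant cyanine dye staining DNA of dead cells, proportional to cytotoxicity. HEK293, 600 cells/well with reagent, compound (23 nL DMSO) added after 5 h; reads at 0, 8, 16, 24, 32, 40 h.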
Assay [2] is described as follows: A CellTox Green Cytotoxicity Assay to monitor cytotoxicity in HepG2 cells - 32 hour (AID 1224883). Note: nearly all actives have a fitted effect of over 50% in size. Note: potency is the fitted concentration of half-maximal effect. In short, it runs like this:
(§2)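 HepG2, 600 cells/well premixed w/ CellTox Green; 5 h settle, 37 C/5% CO2; pintool cpd add (DMSO); 37 C, 40 h; fluorescence read at 0, 8, 16, 24, 32, 40 h.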

Assay [3] can be described thus: A CellTox Green Cytotoxicity Assay to monitor cytotoxicity in HEK293 cells - 8 hour (AID 1224884). Note: nearly all actives have a fitted effect of over 35% in size. Note: potency is the fitted concentration of half-maximal effect. In short, it runs like this: as §1
The nature of assay [4]: qHTS RealTime-Glo MT Cell Viability Assay in HepG2 cells - 16 hour (AID 1224885). Note: nearly all actives have a fitted effect of over 50% in size. In short, it runs like this: (§3)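 Real-time, nonlytic viability: 600 HepG2 cells/well mixed with NanoLuc enzyme plus prosubstrate; 5 h settle, compound (DMSO) added by pintool; luminescence monitored over 40 h at 37 C.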
A short description of assay [5]: qHTS RealTime-Glo MT Cell Viability Assay in HEK293 cells - 24 hour (AID 1224886). Note: nearly all actives have a fitted effect of over 50% in size. Note: potency is the fitted concentration of half-maximal effect. In short, it runs like this: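 Cells + reagent dispensed (600 cells/well, HEK293) → 5 h at 37 C/5% CO2 → 23 nL compound in DMSO pinned → 40 h at 37 C → luminescence read at 0, 8, 16, 24, 32, 40 h.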
Assay [6] in a line: qHTS RealTime-Glo MT Cell Viability Assay in HEK293 cells - 8 hour (AID 1224887). Note: nearly all actives have a fitted effect of over 50% in size. Note: potency is the fitted concentration of half-maximal effect. In short, it runs like this: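 Luminescence readout at each listed time point; HEK293, 600 cells/well, RealTime-Glo MT reagent added with cells; compounds pinned (23 nL in DMSO) after 5 h at 37 C; continuous culture at 37 C.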
Assay [7] in a line: A CellTox Green Cytotoxicity Assay to monitor cytotoxicity in HEK293 cells - 16 hour (AID 1224888). Note: nearly all actives have a fitted effect of over 35% in size. In short, it runs like this: as §1
The nature of assay [8]: qHTS RealTime-Glo MT Cell Viability Assay in HepG2 cells - 0 hour (AID 1224889). Note: nearly all actives have a fitted effect of over 50% in size. In a few lines: as §3
A short description of assay [9]: A CellTox Green Cytotoxicity Assay to monitor cytotoxicity in HepG2 cells - 8 hour (AID 1224890). Note: nearly all actives have a fitted effect of over 45% in size. Note: potency is the fitted concentration of half-maximal effect. In a few lines:
as §2

The nature of assay [10]: A CellTox Green Cytotoxicity Assay to monitor cytotoxicity in HepG2 cells - 0 hour (AID 1224882). Note: nearly all actives have a fitted effect of over 35% in size. In short, it runs like this:
as §2

As for `C#CC(O)(C=CCl)CC` (stereo not given), the Potency result in assay [1], in assay [2], in assay [3], in assay [4], in [5] and in assay [6] was “inactive” throughout. The Potency entry in assay [7] and in assay [9] was “inactive” each time. In assay [8], the outcome was inactive.
As to `CC(=O)OC(c1ccccc1)C(Cl)(Cl)Cl` (stereo not given), the Potency in assay [1] is 19.5 µM (active); in assay [2], 24.5 µM (active); in [3], 19.5 µM (active); in assay [9] it was 24.5 µM (active). Further, the Potency result in assay [4] and in assay [6] was “inactive” throughout.
Take `CN1CC[C@]23c4c5ccc(O)c4O[C@H]2[C@@H](O)C=C[C@H]3[C@H]1C5`: the Potency result in assay [1], in [3], in [4], in [5], in assay [6] and in assay [7] was “inactive” throughout. For the same compound, in assay [9], the Potency result was “inactive”. In assay [8], the result was inactive.
Consider `Cc1ncc(C[n+]2csc(CCO)c2C)c(N)n1`, for which the Potency result in [10], in [2], in assay [3], in assay [4], in assay [5] and in [6] was “inactive” in each case. Further, the Potency entry in assay [7] and in assay [9] was “inactive” in each case. Besides, the call in [8] was inactive.
On to `Nc1cc(Cl)cc(C(=O)O)c1Cl`, for which the Potency entry in assay [1], in [2], in [3], in [4], in [5] and in assay [6] was “inactive” throughout. In addition, the Potency entry in assay [7] and in [9] was “inactive” each time. In assay [8], the compound was called inactive.
Turning to `CCC1CCC(=O)O1` (stereo not given), the Potency entry in assay [10], in [2], in assay [3], in [4], in [5] and in assay [6] was “inactive” throughout. Besides, the Potency entry in assay [7] and in [9] was “inactive” each time. Besides, the compound was classed as inactive in assay [8].
Take `CCc1cnc(C2=NC(C)(C(C)C)C(=O)N2)c(C(=O)O)c1` (stereo not given): the Potency entry in assay [1], in assay [2], in assay [3], in assay [5], in assay [6] and in assay [7] was “inactive” each time. Moreover, the Potency entry in [9] is “inactive”. For the same compound, the compound was called inactive in assay [8].
Regarding `O=C(O)C(O)C(O)C(=O)O` (stereo not given), the Potency result in assay [1], in assay [2], in [3], in assay [4], in assay [5] and in assay [6] was “inactive” each time. Further, the Potency entry in assay [7] and in assay [9] was “inactive” throughout. Besides, the outcome in assay [8] was inactive.
With `COC(=O)C1(O)c2ccccc2-c2ccccc21`, the Potency entry in assay [1], in [3], in assay [4], in [5], in assay [6] and in assay [7] was “inactive” throughout. Also, the Potency result in assay [9] was “inactive”.
Take `CCOC(C(=O)OCCN(C)C)(c1ccccc1)c1ccccc1`: the Potency entry in assay [1], in assay [2], in assay [3], in assay [4], in assay [5] and in [6] was “inactive” in each case. In addition, the Potency result in assay [7] and in assay [9] was “inactive” in each case. For the same compound, the result in [8] was inactive.
With `O=C(NC(=O)c1cc(F)c(F)cc1Cl)Nc1cc(F)ccc1N1CCC(C(=O)O)CC1`, the Potency result in assay [1], in assay [2], in assay [3], in assay [4], in assay [6] and in assay [7] was “inactive” each time. The outcome in assay [8] was inactive.
On to `CCC1(CC)C(=O)NC(=O)NC1=O`, for which the Potency entry in assay [1], in assay [3], in [5], in assay [6], in [7] and in assay [9] was “inactive” in each case. For the same compound, in assay [8], the call was inactive.
On to `NCCc1cc(O)c(O)cc1O`, for which the Potency result in [1], in [2], in [3], in [4], in assay [5] and in [6] was “inactive” in each case. For the same compound, the Potency entry in [7] and in [9] was “inactive” in each case. In assay [8], the call was inactive.
As to `CC1(C)[C@H](C(=O)O[C@H](C#N)c2cccc(Oc3ccccc3)c2)[C@@H]1C=C(Br)Br`, the Potency result in assay [1], in assay [2], in assay [3], in [4], in assay [5] and in assay [6] was “inactive” in each case. Also, the Potency result in assay [7] and in assay [9] was “inactive” each time.
In the case of `CC[N+]1(C)CCCC(OC(=O)C(O)(c2ccccc2)c2ccccc2)C1` (stereo not given), the Potency result in assay [10], in [2], in assay [3], in assay [4], in assay [5] and in assay [6] was “inactive” each time. Further, the Potency entry in assay [7] and in assay [9] was “inactive” each time. The result in assay [8] was inactive.
Turning to `C=C(Cl)Cl`, the Potency result in [10], in assay [2], in [3], in assay [4], in assay [5] and in assay [6] was “inactive” in each case. The Potency result in assay [7] and in [9] was “inactive” in each case. In addition, in assay [8], the outcome was inactive.
In the case of `CCOC(=O)c1cn2nc(OP(=S)(OCC)OCC)cc2nc1C`, the Potency entry in assay [1], in assay [2], in assay [3], in assay [4], in [7] and in [9] was “inactive” in each case. Also, the Potency in assay [5] and in assay [6] was 17.4 µM (active) each time.
